Inconclusive results are not listed. Calls come from the whole dose curve; as a rule, active = well fitted curve in either direction with a large enough effect (not every such curve was filed as active); inconclusive = small, poorly fitted or top-dose-only effect, or another doubt; inactive = flat fitted curve, though single readings scatter.
Test: NFAT Signaling Pathway (AID 444);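 note: carbachol stimulus at about its EC50 of 1 µM final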
Details: Jurkat NFAT-bla M1, carbachol, beta-lactamase ratio, 5 h; at 17.2 µM (top of the series) unless noted
Procedure, shortened: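 Jurkat cells with NFAT-driven β-lactamase reporter and co-expressed M1 receptor, stimulated with carbachol (final 1 uM, ~EC50), compound titration, 5 h at 37 °C. CCF4 loaded 1 h at RT; 460/530 nm ratio gave %activity and AC50.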
% is set by controls: 0 for no effect and ±100 for the full control effect.

Activity change, negative = inhibition, inactive:
CCCOc1ccc(-c2nnc(N)s2)cc1 2.03%, CC(C)OC(=O)c1sc2nc3c(cc2c1N)C(=O)CCC3 7.77%, Cc1cc(C)n(C(=O)CNC(=O)c2cccs2)n1 3.15%, CCCCCCOC(=O)CCn1[nH]c(=O)c2ccccc2c1=O 7.42%, Cc1ccc(-c2nnc(OCCN3CCOCC3)c3ccccc23)cc1 5.38%, Oc1ccc2ccccc2c1/C=N/n1cnnc1 6.11%, NC(=O)C1CCN(CCC(=O)Nc2ccc(Br)cc2)CC1 -28.6%, COc1ccc(/C(O)=C2\C(=O)C(=O)N(CCN3CCOCC3)C2c2ccccc2OC)cc1 (stereo not given) 15.6%, CCCCNC(=O)N1CCOCCOCCN(C(=O)NCCCC)CCOCC1 4.17%, CN(C)CC(O)COc1cccc(OCC(O)CN(C)C)c1 (stereo not given) -0.493%, CN(C)CCCn1c(NC(=O)C2CCCCC2)nc2ccccc21 -10.7%, Cc1cc(NC(CC(C)C)C(=O)O)nc(Cc2ccccc2)n1 (stereo not given) 7.49%, CCCC(=O)Nn1cnc2c(c1=O)C1(CCCC1)Cc1ccccc1-2 -0.237%, O=C(O)C(Cc1c[nH]c2ccccc12)NS(=O)(=O)c1cccc2nsnc12 (stereo not given) 3.61%, O=C(c1cccc2ccccc12)N1CCC(N2CCN(c3ccccc3)CC2)CC1 -0.0782%, CCOc1ccc(S(=O)(=O)N(C)C)cc1-c1nc2c(C(C)(C)C)nn(C)c2c(=O)[nH]1 8.6%, CCOC(=O)CC(=O)CSc1nc2c(cc1C#N)CCCCC2 1.41%, Cc1ccc(C(=O)C2C(c3cccs3)NC(=O)NC2(O)C(F)(F)F)cc1 (stereo not given) 8.36%, COCCNc1nc2c(c(=O)n(C)c(=O)n2C)n1Cc1cccc(C(F)(F)F)c1 5.18%, c1ccc(CN2CCN(c3nc(-c4ccccn4)nc4ccccc34)CC2)cc1 -29%, CCOC(=O)C(C)c1nc2ccccc2[nH]c1=O (stereo not given) -0.784%, CC1(C)Cc2c(c(-c3ccccc3)[nH]c(=O)c2C#N)CS1 2.27%, CCN(CC)CCNC(=O)c1c(C)oc2cc(Br)c(OC)cc12 -19.9%, OCCCc1nc2ccccc2n1CCc1ccccc1 -7.48%, Oc1ccccc1-c1nc(NCCN2CCOCC2)c2ccccc2n1 25.8%, CC(NC(=O)CSc1nnc(COc2ccccc2)o1)c1ccccc1 (stereo not given) -0.274%, Cc1[nH]nc2cn[nH]c12 6.17%, C[N+](C)(C)CCOP(=O)([O-])OC[C@H](O)CO 0.0397%, CCOC(=O)C1=C(N)N2C(=O)CSC2=C(C(=O)OC)C1 12.5%, N/C(CCN1CCOCC1)=N/O 2.54%, Cn1c(=O)c2c(nc(N3CCC(C(N)=O)CC3)n2CCSc2nc3ccccc3s2)n(C)c1=O -5.54%, CC(=O)N1CCC2(CC1)C(C#N)=C(N)Oc1n[nH]c(C(F)(F)F)c12 -24.1%, Cc1ccc(-n2nc3cc(Cl)c(NC(=O)c4ccco4)cc3n2)cc1 -3.83%, O=C1C(=O)N(Cc2cccnc2)C(c2ccccn2)/C1=C(/O)c1ccc(Br)cc1 (stereo not given) 15.2%, COc1ccc2c(c1)nc(N)n2Cc1ccccc1 -9.42%, O=C(O)c1ccc(C2CCCCC2)cn1 -13.3%, CCSc1nnc(NC(NC(=O)c2ccco2)(C(F)(F)F)C(F)(F)F)s1 -7.65%, c1ccc2c(c1)[nH]c1c(N3CCSCC3)ncnc12 -20.2%, CC(C)Oc1ccc(/C(O)=C2/C(=O)C(=O)N(CCN3CCOCC3)C2c2ccccc2)cc1 (stereo not given) 19.7%, COC(=O)C(NC(C)=O)(Nc1nc2ccc(S(C)(=O)=O)cc2s1)C(F)(F)F (stereo not given) 7%
